# Reference: PubChem BioAssay AID1626 (SRMLSC, 2009)
# “And” between values parts separate entries of the source, which are not always exact repeats. Equal entries are not always repeated. The whole screen tested about 220,000 compounds, of which about 2,000 (0.91%) were called active. Roughly 2% stayed inconclusive and do not appear here. The list is a sample of the results. Potency and affinity values are given separately. Values without a mark were called inactive. Cut-off read from the data, not from the text of the source: inconclusive = inhibition above about 80% without an active follow-up result; inactive = below that; test concentration not stated here.
# Assay: M. tuberculosis H37Rv growth inhibitors, H37Rv strain (AID 1626);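 note: bacteria incubated seven days before Alamar blue readout; 0% = bacteria only wells and 100% = bacteria with antibiotic wells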
# Settings: stronger effect = higher value, concentration not given here
row,SMILES,inhibition
1,CC1=C(C(=O)Nc2ccccc2)C(c2ccco2)NC(=O)N1 (stereo not given),-10.5%
2,COc1cc(NC(=O)CN2C(=O)NC(C)(c3ccccc3)C2=O)c(C)cc1[N+](=O)[O-] (stereo not given),3.59%
3,Cc1cc(C)n2c(SC/C(O)=C(\C#N)c3nc4ccccc4[nH]3)nnc2n1,-3.82%
4,COc1ccc(C(=O)NCC2CCCO2)cc1OC (stereo not given),-3.63%
5,CC(COc1ccccc1Cc1ccccc1)N1CCCCC1 (stereo not given),1.05%
6,c1ccc(CN(CC2=NCCN2)c2ccccc2)cc1,-7.61% and -7.26%
7,CCOc1cc(N2CCOCC2)c(OCC)cc1NC(=O)c1ccc2ccccc2n1,7.27%
8,CCNc1nc(CN2CCCCC2)nc2scc(-c3ccccc3)c12,10.7%
9,c1csc(-c2csc3nc(CN4CCOCC4)nc(NCc4ccc5c(c4)OCO5)c23)c1,-6.15%
10,CN(Cc1ccccc1)c1nc(CN2CCOCC2)nc2scc(-c3ccccc3)c12,38.4%
11,NC(=O)C1CC(O)CN1c1nc(CN2CCOCC2)nc2scc(-c3ccccc3)c12 (stereo not given),-8.45%
12,CC/C(=N\Nc1ccccc1)c1c(O)n(-c2ccccc2)c(=O)[nH]c1=O,47.3%
13,Cc1cccc(NC(=O)c2nc[nH]c2C(=O)N[C@@H](CC(C)C)C(=O)OC(C)(C)C)c1,39%
14,Cc1cccc(NC(=O)c2nc[nH]c2C(=O)N[C@@H](C)C(=O)OC(C)(C)C)c1,80%
15,C[C@H](NC(=O)c1[nH]cnc1C(=O)Nc1ccc(Cl)cc1)C(=O)OC(C)(C)C,52.4%
16,Cc1cccc(NC(=O)c2nc[nH]c2C(=O)N[C@@H](Cc2ccccc2)C(=O)OCc2ccccc2)c1,-0.81%
17,C[C@H](NC(=O)c1nc[nH]c1C(=O)N[C@H](C)c1ccccc1)C(=O)OCc1ccccc1,2.36%
18,CNC(=O)c1[nH]cnc1C(=O)N[C@@H](C)C(=O)OCc1ccccc1,-1.09%
19,COc1ccccc1-n1c(SCC(=O)Nc2ccccc2C)nc(O)cc1=O,-5.47%
20,NNC(=O)[C@H]1C[C@@H]1c1ccccc1,-1.45%
21,Cc1ccc(SC(C)c2nc(-c3ccncc3)no2)cc1 (stereo not given),3.66%
22,O=C(Cc1ccc(Cl)c(Cl)c1)Nc1ccc2[nH]c(=O)[nH]c2c1,-1.82%
23,Clc1ccc(C(c2ccccc2)N2CCNCC2)cc1 (stereo not given),0.35%
24,CCOc1cc(/C=C/c2ccc3cccc([N+](=O)[O-])c3n2)ccc1O,-4.71%

row,SMILES,inhibition
1,COc1cc(/C=C/C(=O)O)ccc1O,-3.73%
2,Cc1ccc(NC(=S)N(Cc2ccccc2)C(C)C)cc1,-1.3%
3,CCC(C)c1c(O)nc(SCC(=O)Nc2ccccc2)[nH]c1=O (stereo not given),-5.09%
4,Nc1cc(=O)[nH]c(SCC(=O)Nc2ccc3c(c2)CCC3)n1,4.78%
5,CCCc1cc(=O)[nH]c(SCC(=O)Nc2ccc3c(c2)CCC3)n1,7.3%
6,O=C(CSc1nc(O)cc(=O)[nH]1)Nc1ccc2c(c1)CCC2,6.46%
7,CCN(CC)C(=O)C(=O)Nc1ccc(Oc2ccccc2)cc1,14.4%
8,COc1cccc(CNCCc2c[nH]c3ccccc23)c1OCc1ccc(F)cc1,28.9%
9,COc1cccc(CNCCc2c[nH]c3ccccc23)c1OCc1ccccc1,52.7%
10,COc1cc(CNCCCCO)ccc1OCc1ccccc1F,0.63%
11,CCNCc1ccc(OCc2ccccc2F)c(OC)c1,6.78%
12,O=C(NCCc1ccccc1)C1CC(=O)N(C2CCCCCC2)C1 (stereo not given),-3.62%
13,COC(=O)C1=C(c2ccccc2)C[C@@H]2CC[C@H]1N2C(=O)NCC1CC1,-3.96%
14,COC(=O)c1ccc(COC(=O)c2cnccn2)cc1,16.3%
15,O=C(OCc1ccc(Cl)cc1)c1cnccn1,13.5%
16,O=[N+]([O-])c1cccc(-c2noc(-c3cccs3)n2)c1,0.93%
17,O=C(NCc1n[nH]c(=S)n1Cc1ccccc1)c1ccc(Cl)cc1Cl,7.03%
18,COc1cccc(C2c3c(oc4ccccc4c3=O)C(=O)N2c2ccccn2)c1 (stereo not given),-5.48%
19,COc1cc(OC)c(S(=O)(=O)NCc2ccco2)cc1S(=O)(=O)NCc1ccco1,1.4%
20,Cc1ccc(Cl)cc1NC(=O)COC(=O)c1ccc(N2CCCC2)c([N+](=O)[O-])c1,-3.66%
21,Cc1cccc(-n2cc(CN3CCN(Cc4nccn4C)CC3)c(-c3cccc(F)c3)n2)c1,27%
22,Cc1cccc(-n2cc(CN3CCN(c4ccccn4)CC3)c(-c3cccc(F)c3)n2)c1,15.4%
23,CCN1CC(CN(C)Cc2cn(-c3cccc(C)c3)nc2-c2cccc(F)c2)CC1=O (stereo not given),15.3%
24,Cc1ccc(-c2nn(-c3cccc(F)c3)cc2CN(Cc2nccn2C)C(C)C)o1,22.5%

row,SMILES,inhibition
1,CCOC(=O)N1CCC(N(CCN(C)C)C(=S)Nc2cccc(OC)c2)CC1,10%
2,CCn1ccnc1CNC(=O)c1cc(COc2ccc(F)cc2F)on1,13.2%
3,O=C(NC1=NCCS1)c1cc2ccccc2o1,-1.2%
4,CCn1nnc(NC(=O)Cc2ccc(Cl)cc2)n1,-0.3%
5,CC(=O)N1CCN(C(=S)c2ccc(-c3ccc(Cl)cc3)o2)CC1,4.85%
6,CCCn1nnc(NC(=O)c2ccc(-c3cccc(Cl)c3)o2)n1,0.76%
7,COc1ccccc1NC(=S)NC(=O)c1ccc(-c2ccc(Cl)cc2)o1,79.3%
8,CCc1nnc(NC(=O)c2ccc(-c3ccc(Cl)cc3)o2)s1,3.33%
9,CCOC(=O)c1cc(CC)sc1N1C(=O)CC(Sc2ncccc2C(=O)O)C1=O (stereo not given),2.89%
10,Cc1ccc(S(=O)(=O)N(C)C)cc1NC(=O)C1CCC1,-2.34%
11,CCOc1ccc(N(CC(=O)Nc2c(C)cccc2C)S(=O)(=O)c2c(C)[nH]c(=O)[nH]c2=O)cc1,7.56%
12,CC(C)Cn1c(N2CCN(C(=O)c3cccs3)CC2)nc2ccccc21,-13.3%
13,CCn1c(N2CCN(C(=O)/C=C/c3ccccc3)CC2)nc2ccccc21,0.45%
14,CCOc1ccc(CC(=NCCc2ccccc2)C2=C(O)CC(C)(C)CC2=O)cc1OCC,6.31%
15,CCn1c(SCC(=O)Nc2ccc3c(c2)OCCO3)nnc1-c1c[nH]c2ccccc12,-6.16%
16,COc1cccc(C(=O)Nc2nnc(-c3cccs3)s2)c1,8.53%
17,O=C(Nc1nnc(-c2cccs2)o1)c1ccco1,71.2%
18,O=C(Nc1cccc(C(F)(F)F)c1)c1cc(-c2cccs2)on1,-6.91%
19,O=C(Nc1nn[nH]n1)c1cccc(Oc2ccccc2)c1,-4.2%
20,CCCCNc1ccc(S(N)(=O)=O)cc1[N+](=O)[O-],-3.02%
21,COC(=O)C1C(O)=C(C=Nc2cccc3ccccc23)C(=O)CC1(C)C (stereo not given),55%
22,COC(=O)C1C(O)=C(C=Nc2ccccc2)C(=O)CC1(C)C (stereo not given),18%
23,CC1CCN(C(=O)c2ccc(N3CC4CC(C3)c3cccc(=O)n3C4)c([N+](=O)[O-])c2)CC1 (stereo not given),-2.48%
24,Nc1cc(=O)[nH]c(SCC(=O)Nc2ccccc2Sc2ccccc2)n1,0.31%

row,SMILES,inhibition
1,Nn1c(SCc2ccc(F)cc2)nnc1-c1cccnc1,0.75%
2,Cc1nc(/N=C(\N)Nc2ccccc2)nc2ccccc12,-4.15%
3,CCCC(=O)N/C(N)=N/c1nc(C)c2cc(C)ccc2n1,31.5%
4,Cc1ccc2nc(N=C(N)N)nc(C)c2c1,8.48%
5,Cc1cc(C)c2nc(/N=C(\N)NC(=O)c3ccccc3)nc(C)c2c1,5.97%
6,O=C(NCCNC(=O)c1ccc([N+](=O)[O-])cc1)c1ccncc1,-5.65%
7,O=S(=O)(Nc1cccc2cn[nH]c12)c1ccc(F)cc1,-1.2%
8,CC(=O)NCCOc1ccc2oc3ccccc3c2c1,14.2%
9,C/C(=N\OCC(=O)NC12CC3CC(CC(C3)C1)C2)c1cc2ccccc2o1,24.4%
10,O=C(c1ccccc1)N1CCCC(C(=O)N2CCN(c3ccccc3)CC2)C1 (stereo not given),-13.7%
11,OC(COCC(F)(F)C(F)(F)C(F)(F)C(F)F)Cn1c2ccccc2c2ccccc21 (stereo not given),47.2%
12,CC(=O)N(C)c1ccc(OCC(O)Cn2c3ccc(Cl)cc3c3cc(Cl)ccc32)cc1 (stereo not given),-0.39%
13,CCn1c(SCC(=O)Nc2nc(C)cs2)nnc1-c1cccnc1,10.4%
14,O=C(NCc1cccnc1)c1ccc(-c2ccc(Cl)cc2)o1,-1.29%
15,O=C(NCc1cccnc1)/C(=C/c1ccc(-c2cccc(Cl)c2)o1)S(=O)(=O)c1ccccc1,56.8%
16,CC(=O)NCc1nc2ccccc2n1Cc1ccccc1C,-1.94%
17,CC(=O)Nc1nc2ccccc2n1CCN(C)C,-1.12%
18,CCS(=O)(=O)c1nc2ccccc2n1Cc1ccccc1Cl,0.3%
19,CC(=O)NCCc1nc2ccccc2n1Cc1ccccc1,2.23%
20,CC(=O)NCCCc1nc2ccccc2n1Cc1ccccc1C,-3.1%
21,Cc1ccccc1Cn1c(C(C)O)nc2ccccc21 (stereo not given),1.24%
22,CCn1c(NCc2ccccc2Cl)nc2ccccc21,1.72%
23,CCC(=O)Nc1nonc1-c1nc2ccccc2n1Cc1cccc2ccccc12,20.3%
